The campaign covered roughly 640,000 compounds. About 9,300 (1.5%) were called active. No stated cut-off is given here; in the data, active means inhibition above about 32%; inactive means the rest. Many of the other results were omitted from the sample, so actives are more common in it than they were.
Assay: TEAD-YAP interaction inhibition, primary screen, TEAD-YAP interaction inhibitor project, luminescence, HEK-TIYL cells (AID 1259422);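 further: 0% = median of test compound wells and 100% = reference inhibitor wells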
Conditions: TEAD-Gal4/YAP UAS-luciferase luminescence, at 9.12 µM, stronger effect = higher value

Row | SMILES | inhibition
1 | C=C(C)CN(CC)C(C)Cc1ccc(OC)c(OC)c1 (stereo not given) | -4.32% (inactive)
2 | CC1=CC(=Cc2sc3ccccc3[n+]2C)C=C(C)O1 | 85.8% (active)
3 | Cc1ccc(NC(=O)C2C3c4ccccc4C(c4ccccc43)C2C(=O)O)cc1 (stereo not given) | -0.29% (inactive)
4 | N#C/C(=C\c1cc2c(cc1Cl)OCO2)c1nn(CCO)c(N)c1C#N | -18.8% (inactive)
5 | COc1ccc2c(c1)c(C(=O)N1CCN(C)CC1)c(C)n2C | -6.79% (inactive)
6 | C=C1C[C@@H](c2ccccc2)N2CCC[C@H]2[C@H]1C | -6.5% (inactive)
7 | N#Cc1ccc(NC(=O)COC(=O)CCC2CCCC2)cc1Cl | 0.25% (inactive)
8 | COc1cc(/C=C2\C(=O)NC(=O)N(c3ccccc3)C2=O)ccc1O | 11.5% (inactive)
9 | CN[C@@H]1C[C@H]2O[C@@](C)([C@@H]1OC)n1c3ccccc3c3c4c(c5c6ccccc6n2c5c31)C(=O)NC4 | 102% (active)
10 | COc1ccc(-n2c(-c3ccccc3)nc3ccccc3c2=O)cc1 | 1.69% (inactive)
11 | Cc1cc2c(cc1Br)NC(=O)C2(c1c(O)n(C)c(=O)n(C)c1=O)C(C#N)C#N (stereo not given) | -14.6% (inactive)
12 | C[C@@H]1C[C@H]2CC[C@H](O2)[C@H](C)C(=O)O[C@@H](C)C[C@@H]2CC[C@@H](O2)[C@@H](C)C(=O)O[C@H](C)C[C@H]2CC[C@H](O2)[C@H](C)C(=O)O[C@@H](C)C[C@@H]2CC[C@@H](O2)[C@@H](C)C(=O)O1 | 94.6% (active)
13 | CC[n+]1c(/C=C/C=C2\N(C)c3ccccc3C2(C)C)n(-c2ccccc2)c2ccc(Cl)cc21 | 91.8% (active)
14 | CCCCOc1ccccc1C1C(C#N)=C(N)Oc2c1c(=O)oc1ccccc21 (stereo not given) | -0.47% (inactive)
15 | CCC(=O)C1=C(C)OC(N)=C(C(=O)OC)C12C(=O)Nc1ccccc12 (stereo not given) | 3.18% (inactive)
16 | CCCCCCOc1ccc(C=C2C(=O)NC(=S)NC2=O)cc1 | 13% (inactive)
17 | CCCCC[n+]1ccc(-c2cc[n+](CCCCC)cc2)cc1 | 56.5% (active)
18 | C(=N\N1CCCCC1)/c1c[nH]c2ccccc12 | 4.68% (inactive)

Row | SMILES | inhibition
19 | CC(=O)Nc1cc([N+](=O)[O-])ccc1N1CCN(C)CC1 | -2.87% (inactive)
20 | COc1ccc(C=C(C#N)C#N)c(C)c1C | -13.8% (inactive)
21 | O=C(Cc1ccc(F)cc1)N(Cc1ccco1)C1CCN(Cc2ccncc2)CC1 | -7.86% (inactive)
22 | Cc1[nH]c2c(F)cccc2c1CCN | 1.82% (inactive)
23 | CCOC(=O)C1=C(N)Oc2n[nH]c(C)c2C12C(=O)Nc1ccc(Br)cc12 (stereo not given) | 4.72% (inactive)
24 | c1ccc2c(c1)[I+]c1ccccc1-2 | 60% (active)
25 | c1ccc2c(CCNC3CC4CCC3C4)c[nH]c2c1 (stereo not given) | -1.36% (inactive)
26 | CCOc1ccc(C(Nc2ccccc2)P2(=S)OCC(C)(C)CO2)cc1 (stereo not given) | 5.04% (inactive)
27 | CCOc1cc2c(cc1C=C(C#N)C#N)OCO2 | -1.58% (inactive)
28 | CN(C)P(=O)(c1cccc(C(=O)O)c1)N(C)C | -4.89% (inactive)
29 | COc1ccc(C(C[N+](=O)[O-])c2c(-c3ccccc3)[nH]c3ccccc23)cc1 (stereo not given) | 52.6% (active)
30 | O=C1CC(=O)N(C2CCCCCC2)C(=O)N1 | -0.34% (inactive)
31 | CCOC(=O)C1C2NC(=S)NC1(C)Oc1cc(OC)ccc12 (stereo not given) | 0.95% (inactive)
32 | Cc1ccc2nc(NC(=O)c3c(O)c4c(n(Cc5ccco5)c3=O)CCCC4)sc2c1 | -4.37% (inactive)
33 | O=C1NC(=S)NC(=O)C1=Cc1ccc(-c2ccccc2)o1 | 1.36% (inactive)
34 | COc1cc(CN2CCN(C)CC2)ccc1O | 4.62% (inactive)
35 | O=C(c1ccccc1)c1cc(Cl)ccc1N1C(=O)c2ccccc2C1=O | -3.06% (inactive)

Source: PubChem BioAssay AID1259422 (The Scripps Research Institute Molecular Screening Center, 2018)
